# Pf Dd2 growth: inhibitors of Plasmodium falciparum Dd2 growth; P. falciparum Dd2 growth, SYBR Green, 72 h; Potency, µM (top dose mostly 28.9 µM), actives largely listed as inhibitors; hit rate 4.3% among 120,000; AID 1347417; active means well fitted inhibition curve with a large enough effect; further: nearly all actives have a fitted effect of over 65% in size
#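 Infected erythrocytes (Dd2, 0.3% parasitemia, 2.5% hematocrit final) are added to compound in RPMI-1640/Albumax II medium, grown 72 h at 37C in low oxygen, then lysed with saponin/Triton-X containing SYBR Green and read by fluorescence.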
# A number is an active result; - = inactive; [ ] = another dose, or the depositor's remark. The full list was thinned out, with hits kept by preference.
SMILES,Pf Dd2 growth
CCc1nc2c(c(-c3ccc(Cl)cc3)n1)CCN(C(=O)c1ccccn1)CC2,-
O=C(CCC1CCCC1)N1CCC2(CC1)CC(N(Cc1ccc(F)cc1)C1CC1)CCO2 (stereo not drawn),3.5µM
Cc1noc(C)c1CC(=O)NC1CCCc2c1[nH]c1c(Cl)cccc21 (stereo not drawn),7.9µM
Cc1noc(-c2cn(C3CCN(C(=O)c4ccsc4)CC3)nn2)n1,-
Cc1ccc(C(=O)N2CCc3sc(C(=O)NCc4cc(F)cc(F)c4)cc3C2)cc1,8.9µM
O=C(CCCc1c[nH]c2ccccc12)N1CCc2nc3cc(-c4ccccc4)[nH]n3c(=O)c2C1,-[5.79 µM]
O=C(C1CCCC1)N1CCC2(CC1)C(=O)NCN2Cc1ccc(Cl)cc1,-
Cn1nccc1C(=O)N1CCC2(CC1)CC(Cc1nc(C3CC3)no1)CCO2 (stereo not drawn),-
COc1ncccc1-c1ncc2c(n1)OCCN(Cc1ccccc1)C2=O,-
COc1ccc(-c2ncc3c(n2)OCCN(Cc2ccccc2)C3=O)cc1,1.3µM
Cn1nc(N2CCC(NC(=O)c3ncccn3)CC2)ccc1=O,-
CC(C)CNC(=O)c1cc(C2CC2)nc2onc(C3CCCNC3)c12 (stereo not drawn),-
COc1cccc(-c2ccc3c(N)c(C(=O)Nc4ccccc4C)sc3n2)c1,-
COc1cccc(C(=O)N2CCC3(CC2)NC(=O)N(c2ccccc2)N3)c1,-
Cc1cccc(CNC(=O)c2ccc(Cn3c(SCc4cccc(F)c4)nc4cccnc43)cc2)c1,-
CC(=O)N1CCC2(CC1)CN(C(=O)N(C)C)Cc1ccccc1O2,-
COc1cccc(CN[C@H]2[C@H](O)[C@H](O)C[C@@H]2c2ccc(N3CCOCC3)nc2)c1,-
COc1ccccc1CNC(=O)C1CCN(c2cn[nH]c(=O)c2)C1 (stereo not drawn),-
COCCNC(=O)c1ccc(OC2CCN(Cc3cccc4c3OCO4)CC2)c(Cl)c1,7.08µM
Cc1cc(C(=O)N2CCC3(CC(=O)Nc4ccccc4N3)C2)ccc1Cl (stereo not drawn),-
COc1ccc(CNC(=O)CCCn2c(SCC(N)=O)nc3cc4c(cc3c2=O)OCO4)cc1,-
COc1ccccc1N1CCN(c2ncnc3c2c(-c2ccccc2)cn3-c2cccc(Cl)c2)CC1,-
CC(=O)N1CCOc2ccc(CCC(=O)NC(C)Cn3ccc(C)n3)cc2C1 (stereo not drawn),-
COC[C@H]1CCCN1C(=O)CC[C@H]1CNC(=O)[C@@H]2[C@@H](CCN2C2CCOCC2)N1C,-
CCCOC(=O)N1CCCC(C(=O)Nc2ccccc2-c2ccc(OC)cc2)C1 (stereo not drawn),-
SMILES,Pf Dd2 growth
CC1=C[C@@H](CC#N)[C@H](C(C)C)C[C@H]1CC(=O)N1CCC(C)CC1,-
COc1ccc(S(=O)(=O)N2[C@@H]3CC[C@H]2CC(NC(=O)c2ccc(F)cc2)C3)cc1 (stereo partly drawn),-
C#CCNC(=O)C1CCc2nnc(C3CCN(C(=O)c4ccc(Cl)cc4Cl)CC3)n21 (stereo not drawn),-
C[C@]1(CO)[C@H]2Cc3sc(NC(=O)C4CCC4)nc3[C@@H](CC(=O)N3CCOCC3)[C@]2(C)CC[C@H]1O,-
O=C(Cc1ccsc1)N[C@@H]1COCC[C@@H]1OCc1cscn1,-
O=C1CCN(C(=O)c2ccc3ccccc3n2)CCOCCN1,-
O=C(O)c1cn2ccnc(-c3ccc(F)cc3)c2n1,-
Cc1cc2nc3n(c(=O)c2n1CC(=O)Nc1ccc(F)c(Cl)c1)CCCCC3,-
COc1cccc(NC(=O)c2c(C)nn(-c3cccc(C)c3)c2-n2cccc2)c1,-
CCOc1ccc(CC(=O)NC2CCN(c3cc(-c4cccs4)[nH]n3)C2)cc1 (stereo not drawn),-
CCOC(=O)C1(Cc2ccccc2)CCCN(S(=O)(=O)c2ccc(OC)c(OC)c2)C1 (stereo not drawn),-
CCCCc1ncc(CN2CCCC(C(=O)Nc3ccccc3-c3ccc(OC)cc3)C2)[nH]1 (stereo not drawn),8.9µM
COCCOc1ccc2c(n1)CCN(C(=O)Cc1cccc(F)c1)C2,-
COc1cccc(C(=O)N[C@H]2[C@H](O)[C@H](O)C[C@@H]2c2ccccc2)c1,-
CCN1CCCC2(CCN(C(=O)Cn3ccccc3=O)C2)C1=O (stereo not drawn),-
Cn1cnnc1-c1nn(C)c2c1CN(C(=O)c1n[nH]c(=O)c3ccccc13)CC2,-
O=C(NCc1nnc2n1C(C(=O)NCCc1ccc(Cl)cc1)CC2)C1CC1 (stereo not drawn),-
CCOc1ccccc1NC(=O)CN(CCc1ccccc1)S(=O)(=O)c1ccc(C)cc1,11.2µM
Cc1ccc(C(=O)N2CCC3(CC2)NC(=O)N(c2ccccc2)N3)cc1C,-
Cc1ccc(Cc2nc3ccccc3nc2SCC(=O)N2CCN(c3ccc(F)cc3)CC2)cc1,-
Cc1ccc(CCNC(=O)c2cc3n(n2)CC(c2ccc4c(c2)OCO4)OC3)cc1 (stereo not drawn),-
O=C(Nc1ccccc1)c1ccc(-c2cccc3c2CCNC3)o1,11µM
COc1ccc(-c2cn3c(n2)CO[C@@H](CNC2CCC2)C3)cc1,-
COCCCNc1nc(-c2c(C)noc2C)cc2cc(CN(C)C)oc12,-
CC(C)CCNC(=O)C1CCCN(Cc2cccnc2)CCC(=O)NCC1 (stereo not drawn),-
SMILES,Pf Dd2 growth
CC1=C[C@@H](CN2CCN(c3cnccn3)CC2)[C@H](C(C)C)C[C@H]1Cc1nnc(-c2ccc([N+](=O)[O-])cc2)o1,-
CCNC(=O)N[C@H]1[C@H](O)[C@H](O)C[C@@H]1c1ccncc1,-
CN(Cc1ccc(F)cc1)Cc1ccc(-c2ccccc2)cc1,-
Cc1ccc(Cn2c(SCc3ccc(C(=O)NC4CCCC4)cc3)nc3ccncc32)cc1,11µM
CS(=O)(=O)N1CCCC(C(=O)NCCc2ccccn2)CCNC(=O)CC1 (stereo not drawn),-
Cc1ccc(C(=O)N2C[C@@H](Oc3cccnc3)C[C@H]2C(=O)N2CCCC2)s1,-
CCOc1ccccc1CN1CCCCCNC(=O)CC1c1ccccc1 (stereo not drawn),7.9µM
COc1ccccc1CN1CCC2(CC1)OC(=O)N(Cc1csc(C)n1)C2(C)c1ccccc1 (stereo not drawn),-
CCN(CC)Cc1cc(C(=O)N[C@H](c2cccs2)C2CC(O)C2)c(C)o1 (stereo partly drawn),-
Cc1ccc(-c2c(CN3CCN(c4cc(C)ccc4C)CC3)csc2C)cc1,10µM
COCCOCc1nc(C2CCN(C(=O)NCCc3ccccc3)CC2)no1,-
CC(C)(C)OC(=O)N1CCC(c2c(C(=O)N3CCN(C(=O)c4ccco4)CC3)cnn2-c2cccc(Cl)c2)CC1,10µM
Cc1ccc(CNC(=O)c2oc3ccc(S(=O)(=O)N4CCCC(C)C4)cc3c2C)cc1 (stereo not drawn),10µM
Cc1ccc(Cl)cc1NC(=O)Cn1c(=O)n(Cc2ccc(C(=O)NCc3ccc4c(c3)OCO4)cc2)c(=O)c2ccccc21,-
COc1ccc(Nc2cc(C)nc(-n3nc(C)cc3C)n2)cc1Cl,3.5µM
COc1ccccc1CCC(=O)N1CCC(Cc2nc(-c3cnccn3)no2)CC1,-
CCCn1c2ccccc2c2cnn(CC(=O)N3CCC(C)CC3)c(=O)c21,-
CCOC(=O)c1c(NC(=O)c2ccc(OC)c(OC)c2)sc2c1CCCCC2,-
